PubChem BioAssay AID1347434 (National Center for Advancing Translational Sciences (NCATS), 2020)
In all, about 1,200 compounds went through this assay and about 30 (2%) were called active. Not shown: some 23% with an inconclusive outcome. Only a selection was taken, and actives are over-represented in it overall. Values without a mark were called inactive. Calls follow the shape of the dose curve; as a rule, active = well fitted inhibition curve with a large enough effect; inconclusive = small, poorly fitted or top-dose-only effect; inactive = flat fitted curve, though single readings scatter.

Target: Single-stranded DNA cytosine deaminase (Homo sapiens) (UniProt Q9GZX7)
Test: Confirmatory qHTS assay for inhibitors of Activation Induced Cytidine Deaminase (AID): AID signals
Settings: recombinant AID, FRET deamination/UDG coupled fluorescence, 4 h; series mostly up to 115 µM; activity, negative = inhibition: at the top concentration
How it was run: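 Read 1 (AID) was measured at 540 ex/590 em after a 30 min NaOH step. The reaction was AID (1 uM, 4/3x stock) with UDG, compound at final 7.32 nM - 114 uM for 10 min, then DJC20/DJC23 substrate for 4 hr at room temperature. A UDG read at 560/665 serves as counterscreen.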
% is scaled to controls: 0 for no effect and ±100 for the full control effect; potency is read from the fitted curve at half-maximal effect.

Sequence of Single-stranded DNA cytosine deaminase (Homo sapiens) (Q9GZX7 whole entry, looked up): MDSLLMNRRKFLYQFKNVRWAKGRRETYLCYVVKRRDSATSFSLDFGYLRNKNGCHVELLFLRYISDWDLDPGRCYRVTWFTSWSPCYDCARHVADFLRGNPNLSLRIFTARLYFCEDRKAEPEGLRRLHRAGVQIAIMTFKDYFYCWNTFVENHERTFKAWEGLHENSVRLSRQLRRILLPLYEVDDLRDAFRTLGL

Structure (SMILES)	Potency	activity, negative = inhibition
Cc1ccc(C)c(N2CCN(C(=O)c3cc(S(=O)(=O)N4CCC(C)CC4)cn3C)CC2)c1		-14.5%
CC1CCN(S(=O)(=O)c2ccc3c(c2)c(=O)c(C(=O)NC(C)c2ccccc2)cn3C)CC1 (configuration not stated)		-15%
CCc1ccc(-n2c(SCc3nc(-c4cc(OC)ccc4OC)no3)nnc2-c2ccccc2)cc1		-19%
CCc1cnc2c(c1SCc1ccccc1C)c(=O)n(C)c(=O)n2C		-3.91%
COc1ccc(OC)c(NC(=O)N2CC(C)Oc3ccc(C)cc32)c1 (configuration not stated)		-7.39%
CCOc1ccc(-c2nn(-c3ccccc3)cc2C2NC(=O)NC(C)=C2C(=O)OC(C)C)cc1C (configuration not stated)		-12.4%
CCOC(=O)c1c(C)n(-c2ccccc2)c2ccc(OC(=O)c3ccccc3NC(=O)C(C)(C)C)cc12		11.3%
COc1ccc(NC(=O)CSc2nc3nc(C)c(Cc4ccccc4)c(C)n3n2)cc1OC		-21.6%
CCc1nnc2c(N3CCN(c4cccc(C)c4)C(C)C3)nc3ccccc3n12 (configuration not stated)		-18.2%
CCN(C(=O)Cn1c(SCC(=O)Nc2ccc(OC)cc2)nc2ccccc21)c1cccc(C)c1		-22%
O=C(NCc1ccccc1Cl)c1ccc2c(O)c(S(=O)(=O)c3ccccc3)c(=O)[nH]c2c1		-12.7%
CCc1ccc(NC(=O)c2ccc3c(O)c(S(=O)(=O)c4ccccc4)c(=O)[nH]c3c2)cc1		-17.9%
Cn1c(SCc2ccc(F)cc2)nc2ccc(C(=O)NCc3ccc(F)cc3)cc21		-11.1%
Cc1ccc(Cl)cc1NC(=O)C(C)n1nc(-c2ccccc2)ccc1=O (configuration not stated)		-16.4%
CCc1ccc(OCC(=O)N(Cc2ccc(Cl)cc2)C2CCS(=O)(=O)C2)cc1 (configuration not stated)		-5.69%
CC1(C)CCC2=C(O1)c1ccccc1C(=O)C2=O	7.08 µM (active)	
CCCOc1ccc(-c2nn(-c3ccccc3)cc2C2NC(=O)NC(C)=C2C(=O)OC(C)C)cc1 (configuration not stated)		-11.1%
Cc1cc(Nc2cccc(F)c2)n2nc(-c3ccco3)nc2n1		7.61%
Cc1cccc(N2CCN(C(=O)c3sc4nc5n(c(=O)c4c3C)CCC5)CC2C)c1 (configuration not stated)		-8.89%
O=C(NCCc1nc2ccccc2n1Cc1ccc(Cl)cc1Cl)c1ccco1		-6.08%
Cc1ccc(C)c(Cn2nc(-c3cc(C)ccc3C)ccc2=O)c1		-23.4%

Structure (SMILES)	Potency	activity, negative = inhibition
Clc1ccc(-c2noc3ncnc(NCCCN4CCN(c5ccccc5)CC4)c23)cc1		0.554%
O=C1C(SCCO)=C(SCCO)C(=O)c2ccccc21	14.1 µM (active)	
CCCCOc1ccc(C(=O)NCC(c2ccc(Cl)cc2)N2CCOCC2)cc1 (configuration not stated)		-2.89%
O=C(NCCc1ccccc1)c1sc2ncccc2c1-n1cccc1		-19.5%
COc1ccc(CC(=O)Nc2sc3c(c2C(=O)Nc2cccc(Cl)c2)CCCCC3)cc1		2.52%
CC1=Nc2cc(C(=O)N3CCC(C)CC3)ccc2Sc2ccc(Cl)cc21		-5.99%
COc1ccccc1C(=O)Nc1ccc(C(=O)OCc2cc(=O)n3nc(C)sc3n2)cc1		2.56%
COc1ccc(-n2c(-c3ccc(C)cc3)cc3c2CC(C)(C)CC3=O)c(OC)c1		-15.8%
CCOc1ccc(-c2noc(CSc3nnc(Cc4ccccc4)n3-c3ccc(F)cc3)n2)cc1		-19.5%
Cc1ccc(-n2cnc3cc(C(=O)NCCC4=CCCCC4)ccc32)c(C)c1		-13.5%
CCN(CC)CCNC(=O)c1ccc2c(=O)n3nc(Nc4ccccc4OC)sc3nc2c1		-25.4%
O=C(NCCn1cc(SCc2ccc(C(F)(F)F)cc2)c2ccccc21)c1cccs1		7.38%
Cc1ccc(CN(Cc2ccco2)C(=O)c2ccccc2Br)o1		-10.6%
COc1ccc(C2C=C(c3ccccc3)Nc3nc(NS(=O)(=O)c4ccccc4)nn32)cc1 (configuration not stated)		-23.7%
Cc1ccc(C2=NN(CC(=O)NCCCN(CC(C)C)CC(C)C)C(=O)CC2)cc1		-12.2%
Cc1nc2nc(SCC(=O)NCc3ccccc3)nn2c(C)c1Cc1ccccc1Cl		-23.7%
N#C/C(=C\c1ccc(-c2ccccc2C(=O)O)o1)c1nc2ccccc2[nH]1		33.8%
COc1ccc(CCN2CCC(CNC(=O)c3cnn(-c4ccccc4)c3C3CCN(C(=O)OC(C)(C)C)CC3)CC2)cc1		-15%
CCc1ccccc1NC(=O)CN(c1ccccc1OC)S(=O)(=O)c1ccc(C)cc1		-5.91%
Fc1ccc(Cn2c(-c3cccc(Br)c3)nc3ccccc32)cc1		-17.1%
COc1cc(/C=C(\C#N)C(=O)Nc2nnc(C(F)(F)F)s2)ccc1OCc1ccc(C(F)(F)F)cc1C(F)(F)F	31.6 µM (active)	

Structure (SMILES)	Potency	activity, negative = inhibition
Cc1ccc(C(=O)c2cn(Cc3cc(C)ccc3C)c3nc(C)ccc3c2=O)cc1		-26.6%
Cc1cccc(N2CCN(C(=O)CS(=O)(=O)Cc3nc(-c4ccccc4C)oc3C)CC2C)c1 (configuration not stated)		2.05%
Cc1ccc(S(=O)(=O)Nc2nc3n(n2)C(c2ccccc2Cl)C=C(c2ccccc2)N3)cc1 (configuration not stated)		-17.4%
COc1ccc2c(C)cc(SCC(=O)Nc3nsc(-c4ccc(C(C)(C)C)cc4)n3)nc2c1		-8.76%
CCN(CC)CCCNC(=O)c1ccc2c(c1)sc1nc(-c3ccc(C)cc3)cn12		-24.7%
Cc1ccc(-c2nc(C(=O)N3CCN(c4ccccc4)CC3)c3n2CCCCC3)cc1		-10.4%
CCc1nnc(SCc2cccc(F)c2)c2cc3sc(C)cc3n12		-18.8%
COc1ccc(N2CCN(C(=O)c3sc4nc5n(c(=O)c4c3C)CCC5)CC2)cc1		-13.6%
O=C(NCCc1ccccc1)c1nc(-c2ccc(Cl)cc2)n2c1CCCCC2		-11.3%
CN1CCN(c2nc3c(S(=O)(=O)c4ccc(Cl)cc4)nnn3c3ccsc23)CC1		-27.7%
COC(=O)c1ccc(OCC2c3cc(OC)c(OC)cc3CCN2C(=O)c2cccc(C)c2)cc1 (configuration not stated)		-7.23%
Cc1ccc2c(c1)c(=O)c(C(=O)c1ccccc1)cn2Cc1ccccc1F		-20.4%
Cc1ccc(Cl)cc1N1CCN(CCCNC(=O)c2ccc3nc(N4CCCCC4)sc3c2)CC1		-4.77%
Cc1ccccc1OCc1nnc(SCc2cc(=O)c3ccc(C)c(C)c3[nH]2)n1C		-24.7%
O=C(c1ccc(F)cc1)c1cn(Cc2ccccc2)c2cc3c(cc2c1=O)OCO3		-10.5%
Cc1cccc(-n2ccnc2SCC(=O)Nc2cccc3ccccc23)c1		1.1%
CC(C)(C)c1ccc(S(=O)(=O)c2cnc(SCC(=O)Nc3ccc(F)c(Cl)c3)[nH]c2=O)cc1	35.5 µM (active)	
Nc1c(S(=O)(=O)O)cc(Nc2ccc(Nc3nc(Cl)nc(Nc4ccc(S(=O)(=O)O)cc4)n3)c(S(=O)(=O)O)c2)c2c1C(=O)c1ccccc1C2=O	20 µM (active)	
CC1CCCCN1C(=O)CSc1nc2ccccc2nc1Cc1ccccc1 (configuration not stated)		-15.5%
CCc1nc(Nc2ccc(F)c(Cl)c2)c2c3c(sc2n1)CCCC3		2.84%
